Screening results as filed in PubChem.
GPR151 activ: activators of human GPR151, primary screen, cell-based, PathHunter beta-arrestin, luminescence; activation, % at 11.2 µM; G-protein coupled receptor 151 (Homo sapiens), Q8TDV0; PathHunter beta-arrestin GPR151 cells; hit rate 1% among 650,000; in the data active = activation above about 4.9%;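 also: 0% = median of compound wells and 100% = cells with positive control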
Target sequence (Q8TDV0 whole entry, looked up): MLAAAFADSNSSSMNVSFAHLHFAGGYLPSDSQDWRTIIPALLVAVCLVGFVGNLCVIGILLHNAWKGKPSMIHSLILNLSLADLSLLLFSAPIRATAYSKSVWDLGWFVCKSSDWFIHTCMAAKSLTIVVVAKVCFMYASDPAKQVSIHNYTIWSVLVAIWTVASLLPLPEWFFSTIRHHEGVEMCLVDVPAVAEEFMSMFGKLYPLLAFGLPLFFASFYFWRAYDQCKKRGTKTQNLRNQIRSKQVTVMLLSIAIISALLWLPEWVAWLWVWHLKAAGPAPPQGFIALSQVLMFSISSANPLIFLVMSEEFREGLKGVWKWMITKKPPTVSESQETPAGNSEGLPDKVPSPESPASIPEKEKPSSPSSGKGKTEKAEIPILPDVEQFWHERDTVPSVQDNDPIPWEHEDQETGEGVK
FBW7 activator: FBW7 E3 ligase activators, primary screen, biochemical, AlphaScreen, human. hit rate 0.13% among 650,000. normalized activity (activation), % at 26.1 µM. F-box/WD repeat-containing protein 7 (Homo sapiens), Q969H0. AlphaScreen FBW7–phospho-cyclin E peptide binding, activator screen; in the data active = normalized activity above about 1.9%;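 also: purified mutant Fbw7 with reduced substrate affinity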
TEAD-YAP inh: TEAD-YAP interaction inhibition, primary screen, TEAD-YAP interaction inhibitor project, luminescence, HEK-TIYL cells | inhibition, % at 9.12 µM | hit rate 1.4% among 640,000 | AID 1259422, 2018 | TEAD-Gal4/YAP UAS-luciferase luminescence; in the data active = inhibition above about 32%;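 also: 0% = median of test compound wells and 100% = reference inhibitor wells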
MITF primary: MITF inhibitors, primary screen, biochemical, AlphaScreen, human; Microphthalmia-associated transcription factor (Homo sapiens), O75030; AlphaScreen MITF homodimerization, bead proximity signal; hit rate 0.91% among 650,000; inhibition, % at 2.6 µM; AID 1259374, 2018; in the data active = inhibition above about 50%;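 also: 0% = vehicle wells with protein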
MITF confirm: MITF inhibitors, retest of hits, confirmation, biochemical, AlphaScreen, triplicate; shares compounds with MITF primary; hit rate 16% among 4,700; inhibition, % at 2.6 µM; AlphaScreen MITF homodimerization, biotin/His-MITF beads;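 active = inhibition above a cutoff derived from the DMSO control wells, cut at about 28% in these data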;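 also: 0% = MITF dimer wells with DMSO only; inhibitors lower the bead chemiluminescence by keeping MITF from dimerizing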
AlphaScreen DR: AlphaScreen optical interference compounds, dose response, counter-screen, biochemical, HTS; shares compounds with MITF primary; AlphaScreen optical interference counterscreen, cell-free; IC50, µM; hit rate 6% among 480; call rule not given here
AS interf ctr: AlphaScreen optical interference compounds, counter-screen for MITF inhibitor project, biochemical, triplicate | shares compounds with MITF primary | LysRS AlphaScreen counterscreen, signal interference | inhibition, % at 2.6 µM | hit rate 7.6% among 4,700 | AID 1259376, 2018;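 active = inhibition above a cutoff derived from the DMSO control wells, cut at about 30% in these data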
Active calls of the source: *. An excerpt weighted towards active compounds, which were near 3.5% of everything screened.

Screening COc1cc(CN2CCN(Cc3c[nH]c4ccccc34)CC2)cc(OC)c1OC returned GPR151 activ 1, FBW7 activator 0, TEAD-YAP inh 8, MITF primary 56*, MITF confirm 17 and AS interf ctr 17.
Screening COc1cccc(CN2CCN(C(=O)c3ccncc3)CC2)c1OC returned GPR151 activ -1, FBW7 activator 1, TEAD-YAP inh 7, MITF primary 83*, MITF confirm 11 and AS interf ctr 19.
Screening N#CC1=C(N)Oc2n[nH]c(-c3ccccn3)c2C1c1ccc([N+](=O)[O-])s1 (configuration not stated) returned GPR151 activ -2, FBW7 activator -1, TEAD-YAP inh 9, MITF primary 107*, MITF confirm 117* and AS interf ctr 100*.
For COc1ccccc1CC(=O)N1CC[C@@H]2[C@H](CCCN2C(=O)c2ccc(C(C)=O)s2)C1 the results were GPR151 activ -1, FBW7 activator 0, TEAD-YAP inh -7 and MITF primary 0.
Clc1cc2c(c3ncccc13)OCN(Cc1ccccn1)C2 was read as GPR151 activ 1, FBW7 activator -1, TEAD-YAP inh 5, MITF primary 114*, MITF confirm 65* and AS interf ctr 88*.
Screening CCn1c2ccccc2c2cc(CN3CCN(Cc4cc(OC)c(OC)cc4OC)CC3)ccc21 returned GPR151 activ -1, FBW7 activator 0, TEAD-YAP inh -6, MITF primary 69*, MITF confirm 13 and AS interf ctr 21.
For Cc1cc(C)c(CN2CCc3nnc(CNC(=O)COc4ccccc4)n3CC2)cc1C the results were GPR151 activ 0, FBW7 activator 0, TEAD-YAP inh 9 and MITF primary 12.
Screening CCCN1C(=O)/C(=C2\SC(=S)N(C3CCS(=O)(=O)C3)C2=O)c2ccccc21 (configuration not stated) returned GPR151 activ -1, FBW7 activator 0, TEAD-YAP inh 0 and MITF primary 22.
For COc1cc(C2/C(=C(/O)c3ccc(Cl)cc3)C(=O)C(=O)N2CCO)ccc1O (configuration not stated) the results were GPR151 activ -1, FBW7 activator 1, TEAD-YAP inh 9 and MITF primary 12.
C=CCc1cccc(C)c1OCCN1CCOCC1 was read as GPR151 activ 0, FBW7 activator 0, TEAD-YAP inh -2, MITF primary 86*, MITF confirm 8 and AS interf ctr 6.
COc1ccc(CN2CCC(C(=O)N3CCc4ccccc4C3)CC2)c(OC)c1 was read as GPR151 activ 0, FBW7 activator 0, TEAD-YAP inh 8, MITF primary 53*, MITF confirm 3 and AS interf ctr 11.
Screening Cc1c(Cl)cccc1N1C(=O)/C(=C\c2cccc([N+](=O)[O-])c2)N=C1c1cccc(Cl)c1 returned GPR151 activ 1, FBW7 activator 0, TEAD-YAP inh -1 and MITF primary -11.
`O=C(CSc1nc2ccccc2n1CC(=O)N1CCOCC1)NCc1ccco1` gave GPR151 activ 2, FBW7 activator 0, TEAD-YAP inh 5 and MITF primary 3.
CN1CCN(CCOCCOc2cccc(Cl)c2Cl)CC1 was read as GPR151 activ -1, FBW7 activator 0, TEAD-YAP inh -5, MITF primary 51*, MITF confirm 5 and AS interf ctr 14.
`CC(C)NC(=O)/C(C#N)=C/c1ccc(-c2ccc([N+](=O)[O-])cc2Br)o1` gave GPR151 activ 1, FBW7 activator 0, TEAD-YAP inh -18, MITF primary 73*, MITF confirm 77*, AlphaScreen DR >7.1 and AS interf ctr -20.
Screening CCOC(=O)NC(=S)N/N=C/c1ccccn1 returned GPR151 activ 1, FBW7 activator -2, TEAD-YAP inh 3, MITF primary 64*, MITF confirm -8 and AS interf ctr 32*.
For COc1cccc(CN2CCN(Cc3cccc(C)c3)CC2)c1OC the results were GPR151 activ 1, FBW7 activator 0, TEAD-YAP inh 1, MITF primary 76*, MITF confirm 2 and AS interf ctr 7.
Screening O=C(C1CCCN(Cc2cccnc2)C1)N1CCCCC1 (configuration not stated) returned GPR151 activ 1, FBW7 activator 0, TEAD-YAP inh 10, MITF primary 104*, MITF confirm -26 and AS interf ctr -5.
O=C(CNCc1ccccc1Cl)Nc1ccccc1N1CCCCC1 was read as GPR151 activ -1, FBW7 activator 0, TEAD-YAP inh -8, MITF primary 62*, MITF confirm 4 and AS interf ctr 9.
`CCC(C)c1ccccc1OCCCN1CCN(CC)CC1` (configuration not stated) gave GPR151 activ 0, FBW7 activator 0, TEAD-YAP inh 5, MITF primary 63*, MITF confirm 14 and AS interf ctr 19.
Screening CC1(c2ccccc2)NC(=O)N(NC(=O)CSc2nnc(C3CCCCC3)n2N)C1=O (configuration not stated) returned GPR151 activ -1, FBW7 activator 0, TEAD-YAP inh -1 and MITF primary 2.
Screening COc1ccc(OC)c(CN2CCN(S(=O)(=O)c3ccc(F)cc3)CC2)c1 returned GPR151 activ -1, FBW7 activator 1, TEAD-YAP inh 5, MITF primary 58*, MITF confirm 12 and AS interf ctr 18.
CCn1c(CN2CCN(c3ccc(F)cc3)CC2)nc2c1c(=O)n(C)c(=O)n2C was read as GPR151 activ 3, FBW7 activator 0, TEAD-YAP inh 27 and MITF primary -7.
For Cc1ccc(N(CC(=O)Nc2ccc(F)cc2)S(C)(=O)=O)cc1Cl the results were GPR151 activ -1, FBW7 activator 0, TEAD-YAP inh 9 and MITF primary -6.
Screening O=C1c2ccccc2NC(c2cccc([N+](=O)[O-])c2)N1c1ccc(F)cc1 (configuration not stated) returned GPR151 activ 0, FBW7 activator 0, TEAD-YAP inh 10 and MITF primary 5.
CC(C)[C@H](N)Cn1nc(-c2cccs2)ccc1=O was read as GPR151 activ 0, FBW7 activator 0, TEAD-YAP inh -1 and MITF primary 12.
Screening COc1cccc(OC)c1C(=O)N1CCN(Cc2ccccc2C(F)(F)F)CC1 returned GPR151 activ 0, FBW7 activator 0, TEAD-YAP inh -3, MITF primary 52*, MITF confirm -17 and AS interf ctr 8.
